# Results: PubChem BioAssay (NCI)
# About 83,000 compounds went through this panel and 20% of them were active in at least one assay; those are over-represented in the sample as a whole.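 Step 1: grow cells in 96-well plates. Step 2: add test compound at a single concentration. Step 3: incubate 48 h. Step 4: record percent growth.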 Unmarked numbers belong to inactive results. Active and inactive are the calls of the source. How the source made its calls: active means growth percent below 10; inactive means the rest.
# Test system: RPMI-8226 leukemia
# Test: NCI-60 one-dose screen, 48 h (100 = growth as untreated, 0 = no growth, -100 = all killed)
# Settings: 10 µM unless noted
row,Compound,growth
1,O=C(Nn1c(NCC(=O)N2c3ccccc3Sc3ccccc32)nnc1-c1ccc(O)cc1)c1ccccc1,101%
2,O=C1c2ccccc2NC(n2sc3ccccc3c2=O)N1c1ccccc1 (stereo not drawn),101%
3,O=C1NC(=O)C(Cn2cnc3ccccc32)N1 (stereo not drawn),99.5%
4,CN1CCN(Cc2ccc(NC(=O)c3cncc(C#Cc4cnccc4C#N)c3)cc2C(F)(F)F)CC1,34.1%
5,Cc1ccc2c(-c3cc(-c4ccccc4)nc(N)c3C#N)cc(=O)oc2c1,101%
6,CC(=O)Oc1ccccc1C(=O)N=C1[Se]CCCN1C(=O)c1ccccc1OC(C)=O,80.8%
7,NC1CCN(c2nc(Nc3cccc(C(F)(F)F)c3)c3c(=O)[nH]ccc3n2)CC1,-45.4% (active)

# Test system: OVCAR-8 ovarian
# Test: as above
# Settings: 10 µM unless noted
row,Compound,growth
1,O=C(Nn1c(NCC(=O)N2c3ccccc3Sc3ccccc32)nnc1-c1ccc(O)cc1)c1ccccc1,104%
2,N#C/C(=C\c1cccc2cnccc12)n1nnc2cccc(F)c21,41.7%
3,O=C(S)CNC(=O)c1ccccc1,101%
4,CN(C)c1ccc2nc3ccc(=[N+](C)C)c([N+](=O)[O-])c-3sc2c1,12.7%
5,Cc1nc2ccccc2c(/C=C/c2ccccc2)c1C(=O)/C=C/c1ccc(C(F)(F)F)cc1,10.3%
6,CCOC(=O)c1nc(Nc2ccc(C(C)=O)cc2)sc1C,103%
7,Oc1ccc(Cl)cc1Cc1cc(Cl)cc(Cl)c1O,73.4%
8,COc1nc2ccc(C)cc2cc1-c1nc2c(cnn2-c2ccc(Br)cc2)c(=O)[nH]1,40.7%
9,CC(=O)OC[C@H]1OC(Sc2sc(C(=O)c3ccc(Cl)cc3)c(N)c2-c2nc3ccccc3s2)[C@H](OC(C)=O)[C@@H](OC(C)=O)[C@@H]1OC(C)=O (stereo partly drawn),72.6%
10,O=C1NC(=O)C(Cn2cnc3ccccc32)N1 (stereo not drawn),106%
11,COc1cc(/C=C/C(=O)/C=C/c2cc(OC)c3c(c2OC)OCO3)c(OC)c2c1OCO2,2.45% (active)
12,COc1c(B(O)O)cc(C)cc1-c1nc2ccc3[nH]ncc3c2c2c1CCCC2,53.3%
13,CCCCCCN(CCCCCC)c1ccc(/C=C2/SC(=O)NC2=O)c(C)c1,80.6%
14,COC(=O)c1ccc2[nH]c(O)c(C(=Nc3ccc(N(C)C(=O)CN4CCN(C)CC4)cc3)c3ccccc3)c2c1,26%
15,CCOC(=O)CC1C(COC(=O)NC)OC(n2cnc3c(NC(=O)Nc4ccccc4)ncnc32)C1O[Si](C)(C)C(C)(C)C (stereo not drawn),74%
16,CN1C(=O)N(C)C2Nn3c(s/c(=C\c4ccccc4)c3=O)=NC21 (stereo not drawn),96%
17,COc1cc(C(=O)c2cc(C)c3[nH]c4ccc(C)cc4c3c2C)cc(OC)c1OC,28.7%
18,CC(=O)N1CCN(c2ccc(OCC3CO[C@](Cn4ccnc4)(c4ccc(Cl)cc4Cl)O3)cc2)CC1 (stereo partly drawn),83.9%

row,Compound,growth
1,CN1CCN(Cc2ccc(NC(=O)c3cncc(C#Cc4cnccc4C#N)c3)cc2C(F)(F)F)CC1,74.2%
2,CCOC(=O)/C(C#N)=C\Nc1ccc2ncnc(Nc3ccc(Cl)cc3Cl)c2c1,87%
3,Cn1cc(C(=O)c2nc(-c3cn(C)c4ccc(F)cc34)no2)c2cc(F)ccc21,95.5%
4,c1cc(-c2nnc(SSc3ncnc4nc[nH]c34)o2)ccn1,20.4%
5,CN(C)CC#Cc1ccc2ncc(C#N)c(Nc3ccc(F)c(Cl)c3)c2c1,45.2%
6,C#Cc1cccc(NC(=O)Nc2ccccc2NC(=O)CCl)c1,-13.6% [8.25 µM] (active)
7,COc1ccc2c(c1OC)C(=O)O[C@H]2[C@H]1c2c(cc3c(c2OC)OCO3)CCN1C,95.8%
8,C[C@]12CC[C@@H]3c4cc(OC(F)F)c(OS(N)(=O)=O)cc4CC[C@H]3[C@@H]1CC[C@@H]2O,35.3%
9,CC(=O)Oc1ccccc1C(=O)N=C1[Se]CCCN1C(=O)c1ccccc1OC(C)=O,47%
10,N#Cc1c(-c2ccc(Cl)cc2)nc2c(c(-c3ccccc3)nn2-c2ccccc2)c1-c1ccc(O)cc1,49.9%
11,CC(=O)c1ccc(Nc2nc(C(C)=O)c(C)s2)cc1,102%
12,O=C(CCCCCCSc1nc(-c2ccccc2)cc(-c2ccccc2)n1)NO,27.6%
13,Cc1cc(Cl)ccc1NS(=O)(=O)c1ccc(-c2cnc(C3CC3)o2)cc1,27.4%
14,Brc1ccc2[nH]cc(-c3nc(-c4c[nH]c5ccncc45)cs3)c2c1,-64.5% (active)
15,COc1cc(C(=O)/C=C/c2c(Cl)nc3sccn23)cc(OC)c1OC,85.9%
16,N/C(=N\c1nc2ccccc2s1)NC(=O)Nc1cccc2ccccc12,32.9%
17,NC1CCN(c2nc(Nc3cccc(C(F)(F)F)c3)c3c(=O)[nH]ccc3n2)CC1,-44.7% (active)
18,COc1ccc(/C=N/Nc2cc(=O)[nH]c3ccc(Cl)cc23)cc1,69.1%
